Experimental data reported in PubChem BioAssay (EPA / NIEHS).
Several values for one entry are separate records, joined by “and”; a condition that tells them apart may be missing. Equal values may be shown once. Results filed as inconclusive are left out. More than one record can exist for a structure, and the calls need not agree. Activity calls are given as the source filed them. How the source made its calls, unless noted: active means hit-call score of the fitted dose curve at least 0.9, where 1 is the maximum; inconclusive means response in the unintended direction; inactive means score below 0.9.

Key:
[1] = CEETOX_H295R_11DCORT_noMTC: CeeTox H295R High-throughput Steroidogenesis Assay for 11-Deoxycortisol (11DCORT), maximum tolerated concentration (MTC) filtered results only (AID 2283911; active means hit-call score of the fitted dose curve at least 0.9, where 1 is the maximum; inactive means score below 0.9); settings: actives raise or lower the signal
Outline: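 H295R, OECD 456-based; 10 uM forskolin 48 h → compound (0.1% DMSO) 48 h → medium extracted, 11DCORT by LC-MS/MS. Gain/loss vs DMSO control, all concentrations kept regardless of MTT viability.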

[2] = test system: Sodium/Iodide Symporter (NIS), SLC5A5 (gene 6528); assay: CPHEA_Stoker_NIS_Inhibition_RAIU: CPHEA's Radioactive Iodide Uptake (RAIU) Assay for Sodium/Iodide Symporter (NIS) Inhibition, Stoker and Laws Labs (AID 2283841)
Outline: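 Iodide uptake read as CPM of intracellular 125I (final 329 pM) after 2 h room-temperature exposure in HEPES-buffered HBSS, pH 7.4. Human NIS-expressing HEK293T cells; six concentrations 0.001–100 uM, 0.5% DMSO, normalised to DMSO wells.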

[3] = CPHEA_Stoker_NIS_Cytotoxicity: Cytotoxicity Assessment for CPHEA's Radioactive Iodide Uptake (RAIU) Assay for Sodium/Iodide Symporter (NIS) Inhibition, Stoker and Laws Labs (AID 2283897)
Outline: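 CellTiter-Glo ATP luminescence gauged viability in HEK293T cells expressing human NIS after 2 h chemical exposure. Concentrations ran 0.001–100 uM in 0.5% DMSO; DMSO served as baseline for the loss-of-signal fit.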

[4] = test system: zebrafish Androgen Receptor (AR), gene 100005148; assay: ATG_zfAR_XSP2: Attagene TRANS-FACTORIAL Multi-Species (XSP2) HepG2 Assay for zebrafish Androgen Receptor (AR) (AID 2283825);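 further: hits raise reporter mRNA above DMSO so AC50 reflects agonist-type gain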
Outline: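 Zebrafish AR–GAL4 chimera transiently expressed with GAL4-UAS reporter in HepG2 cells, co-stimulated with 3 nM 6-alpha-fluorotestosterone and 1.5 nM norgestrel; 24 h dosing, reporter mRNA read by RT-PCR/capillary electrophoresis versus DMSO.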

[5] = test system: frog Estrogen Receptor (ER2), gene 100174814; assay: ATG_frER2_XSP2: Attagene TRANS-FACTORIAL Multi-Species (XSP2) HepG2 Assay for frog Estrogen Receptor (ER2) (AID 2283828)
Outline: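 Human liver HepG2, transient MRTU transfection (TRANS format, exogenous NR–Gal4). 24 h cpd exposure. Total RNA → RT → PCR → FAM label → HpaI cut → CE. Positive direction vs DMSO.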

[6] = molecular target: Peroxisome proliferator-activated receptor gamma (Homo sapiens) (UniProt P37231); assay: ATG_hPPARg_XSP2: Attagene TRANS-FACTORIAL Multi-Species (XSP2) HepG2 Assay for human Peroxisome Proliferator-activated Receptor gamma (PPARg) (AID 2283829);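 further: actives raise reporter mRNA above DMSO so AC50 reflects PPARg activation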
Sequence of Peroxisome proliferator-activated receptor gamma (Homo sapiens) (P37231 whole entry, looked up, the tested form may be a part): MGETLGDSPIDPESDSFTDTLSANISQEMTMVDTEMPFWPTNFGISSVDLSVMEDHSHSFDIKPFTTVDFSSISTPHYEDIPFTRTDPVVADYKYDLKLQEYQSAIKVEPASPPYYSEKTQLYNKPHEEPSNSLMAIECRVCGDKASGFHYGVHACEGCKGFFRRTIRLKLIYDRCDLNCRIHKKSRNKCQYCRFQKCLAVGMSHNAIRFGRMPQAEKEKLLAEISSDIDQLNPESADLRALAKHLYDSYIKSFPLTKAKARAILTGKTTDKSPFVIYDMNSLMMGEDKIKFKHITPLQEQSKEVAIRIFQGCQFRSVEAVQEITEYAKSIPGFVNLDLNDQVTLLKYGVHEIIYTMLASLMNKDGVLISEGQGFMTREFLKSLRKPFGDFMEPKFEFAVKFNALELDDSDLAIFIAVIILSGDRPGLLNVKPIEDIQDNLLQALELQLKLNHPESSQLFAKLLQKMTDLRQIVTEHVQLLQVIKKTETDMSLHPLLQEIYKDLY
Outline: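 Transient MRTU transfection, HepG2; TRANS format (exogenous NR-Gal4 chimeras). 24 h chemical exposure with 3 nM 6-alpha-fluorotestosterone and 1.5 nM norgestrel present. Readout: reporter mRNA via RT-PCR/CE fluorescence, up-direction vs DMSO.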

[7] = molecular target: mouse Peroxisome Proliferator-activated Receptor gamma (PPARg), Pparg (gene 19016) (UniProt P37238); assay: ATG_mPPARg_XSP2: Attagene TRANS-FACTORIAL Multi-Species (XSP2) HepG2 Assay for mouse Peroxisome Proliferator-activated Receptor gamma (PPARg) (AID 2283830);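 further: hits are gains in reporter mRNA above DMSO so AC50 marks activation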
Sequence of mouse Peroxisome Proliferator-activated Receptor gamma (PPARg), Pparg (gene 19016) (P37238 whole entry, looked up, the tested form may be a part): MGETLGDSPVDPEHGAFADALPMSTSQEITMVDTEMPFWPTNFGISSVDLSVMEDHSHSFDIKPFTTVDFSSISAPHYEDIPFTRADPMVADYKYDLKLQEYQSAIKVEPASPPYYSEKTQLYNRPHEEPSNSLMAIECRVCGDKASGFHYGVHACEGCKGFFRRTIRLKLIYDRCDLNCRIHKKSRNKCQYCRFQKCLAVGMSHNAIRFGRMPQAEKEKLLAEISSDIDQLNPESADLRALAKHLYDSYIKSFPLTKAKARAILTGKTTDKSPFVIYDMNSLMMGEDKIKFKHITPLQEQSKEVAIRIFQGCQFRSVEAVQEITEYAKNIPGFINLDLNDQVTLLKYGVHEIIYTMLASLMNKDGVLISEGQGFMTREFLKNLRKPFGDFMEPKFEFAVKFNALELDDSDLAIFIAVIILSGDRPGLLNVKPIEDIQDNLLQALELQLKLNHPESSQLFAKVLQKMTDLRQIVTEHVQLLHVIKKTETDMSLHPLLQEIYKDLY
Outline: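 HepG2 cells transiently transfected with GAL4-UAS reporter units for chimeric NR-Gal4 proteins including mouse PPARg, exposed 24 h; medium contained 3 nM 6-alpha-fluorotestosterone and 1.5 nM norgestrel. Reporter mRNA quantified by RT-PCR, HpaI digestion and capillary electrophoresis, vs DMSO.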

[8] = molecular target: Nuclear receptor subfamily 1 group I member 2 (Mus musculus) (UniProt O54915); assay: ATG_mPXR_XSP2: Attagene TRANS-FACTORIAL Multi-Species (XSP1) HepG2 Assay for mouse Pregnane X Receptor (PXR) (AID 2283831)
Sequence of Nuclear receptor subfamily 1 group I member 2 (Mus musculus) (O54915 whole entry, looked up, the tested form may be a part): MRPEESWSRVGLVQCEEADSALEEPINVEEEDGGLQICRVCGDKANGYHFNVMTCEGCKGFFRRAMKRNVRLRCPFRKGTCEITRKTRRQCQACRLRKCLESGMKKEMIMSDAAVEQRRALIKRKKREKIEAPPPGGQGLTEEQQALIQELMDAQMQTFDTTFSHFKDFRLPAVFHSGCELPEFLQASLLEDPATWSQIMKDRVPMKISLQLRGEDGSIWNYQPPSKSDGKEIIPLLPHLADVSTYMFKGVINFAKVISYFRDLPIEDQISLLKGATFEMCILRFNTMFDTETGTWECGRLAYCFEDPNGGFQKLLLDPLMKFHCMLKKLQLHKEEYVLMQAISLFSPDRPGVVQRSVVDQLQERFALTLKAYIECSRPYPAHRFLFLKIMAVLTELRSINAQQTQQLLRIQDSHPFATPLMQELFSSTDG
Outline: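 Transient HepG2 transfection, multiplexed GAL4-UAS reporters, NR-GAL4 chimeras. 24 h compound exposure. Readout: reporter mRNA, RT-PCR, fluorescent capillary electrophoresis; positive direction vs DMSO baseline.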

[9] = test system: zebrafish Peroxisome Proliferator-activated Receptor gamma (PPARg), gene 557037; assay: ATG_zfPPARg_XSP2: Attagene TRANS-FACTORIAL Multi-Species (XSP2) HepG2 Assay for zebrafish Peroxisome Proliferator-activated Receptor gamma (PPARg) (AID 2283833);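 further: actives increase reporter signal over DMSO so AC50 reflects activation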
Outline: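 Transfect HepG2 with multiplexed GAL4-UAS reporter constructs; dose chemical 24 h; isolate RNA, reverse-transcribe, PCR-amplify, label and digest reporter products; resolve by capillary electrophoresis. Activity taken as increase over DMSO.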

[10] = test system: turtle Thyroid Hormone Receptor, alpha (TRa), gene 101949057; assay: ATG_trTRa_XSP2: Attagene TRANS-FACTORIAL Multi-Species (XSP1) HepG2 Assay for turtle Thyroid Hormone Receptor, alpha (TRa) (AID 2283834);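 further: hits raise reporter mRNA over the DMSO baseline so AC50 marks activators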
Outline: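 Readout: reporter mRNA induction, fluorescence after RT-PCR, HpaI digestion and capillary electrophoresis. Transiently transfected HepG2, exogenous NR-Gal4 chimera driving GAL4-UAS reporter, 24 h compound exposure. Activity fitted upward relative to DMSO baseline.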

[11] = molecular target: human Thyroid hormone Receptor alpha (TRa), THRA (gene 7067) (UniProt P10827); assay: ATG_hTRa_XSP2: Attagene TRANS-FACTORIAL Multi-Species (XSP2) HepG2 Assay for human Thyroid hormone Receptor alpha (TRa) (AID 2283838)
Sequence of human Thyroid hormone Receptor alpha (TRa), THRA (gene 7067) (P10827 whole entry, looked up, the tested form may be a part): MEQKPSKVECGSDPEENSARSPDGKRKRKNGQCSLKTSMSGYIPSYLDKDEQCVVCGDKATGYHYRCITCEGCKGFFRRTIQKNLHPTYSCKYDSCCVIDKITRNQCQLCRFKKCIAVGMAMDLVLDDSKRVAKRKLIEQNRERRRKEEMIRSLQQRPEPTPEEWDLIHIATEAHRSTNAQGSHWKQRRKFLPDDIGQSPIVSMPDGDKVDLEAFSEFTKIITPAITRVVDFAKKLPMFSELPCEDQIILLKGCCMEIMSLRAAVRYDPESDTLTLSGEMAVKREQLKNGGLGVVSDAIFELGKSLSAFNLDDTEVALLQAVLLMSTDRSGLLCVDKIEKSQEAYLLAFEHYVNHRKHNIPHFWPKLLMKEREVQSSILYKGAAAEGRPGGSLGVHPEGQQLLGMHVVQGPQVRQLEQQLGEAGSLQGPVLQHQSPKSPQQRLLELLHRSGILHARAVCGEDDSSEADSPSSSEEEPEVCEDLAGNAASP
Outline: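 HepG2 cells transiently transfected with multiplexed GAL4-UAS reporter units and exogenous NR-GAL4 chimeras; 24 h chemical exposure with 3 nM 6-alpha-fluorotestosterone and 1.5 nM norgestrel present. Reporter mRNA measured by RT-PCR, FAM labelling, HpaI digestion, capillary electrophoresis; gain-of-signal versus DMSO.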

[12] = molecular target: frog Thyroid hormone Receptor alpha (TRa), thra-a (gene 397942) (UniProt P15204); assay: ATG_frTRa_XSP2: Attagene TRANS-FACTORIAL Multi-Species (XSP2) HepG2 Assay for frog Thyroid hormone Receptor alpha (TRa) (AID 2283839);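 on AC50: AC50 reflects induction of frog TRa-driven reporter mRNA above DMSO baseline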
Sequence of frog Thyroid hormone Receptor alpha (TRa), thra-a (gene 397942) (P15204 whole entry, looked up, the tested form may be a part): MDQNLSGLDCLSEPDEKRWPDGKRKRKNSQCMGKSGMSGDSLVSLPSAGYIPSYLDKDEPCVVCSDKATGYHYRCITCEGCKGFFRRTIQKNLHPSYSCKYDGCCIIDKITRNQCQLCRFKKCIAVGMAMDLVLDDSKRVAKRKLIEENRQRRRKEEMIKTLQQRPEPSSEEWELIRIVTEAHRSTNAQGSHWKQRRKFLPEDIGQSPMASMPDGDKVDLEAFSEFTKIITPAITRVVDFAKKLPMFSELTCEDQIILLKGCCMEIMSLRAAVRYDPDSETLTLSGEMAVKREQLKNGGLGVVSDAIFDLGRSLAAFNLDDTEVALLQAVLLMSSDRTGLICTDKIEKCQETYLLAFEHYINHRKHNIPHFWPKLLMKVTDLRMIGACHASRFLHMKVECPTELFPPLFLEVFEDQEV
Outline: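 Read-out: fluorescent reporter-transcript fragments resolved by capillary electrophoresis after RT-PCR and HpaI cut. Human HepG2 liver cells carry a transfected frog TRα-Gal4 chimera driving a UAS reporter; 24 h exposure, DMSO baseline, positive-direction fit.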

[13] = molecular target: human Thyroid hormone Receptor beta (TRb), THRB (gene 7068) (UniProt P10828); assay: ATG_hTRb_XSP2: Attagene TRANS-FACTORIAL Multi-Species (XSP2) HepG2 Assay for human Thyroid hormone Receptor beta (TRb) (AID 2283840);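 further: actives raise reporter mRNA so potency reflects agonist-like gain of signal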
Sequence of human Thyroid hormone Receptor beta (TRb), THRB (gene 7068) (P10828 whole entry, looked up, the tested form may be a part): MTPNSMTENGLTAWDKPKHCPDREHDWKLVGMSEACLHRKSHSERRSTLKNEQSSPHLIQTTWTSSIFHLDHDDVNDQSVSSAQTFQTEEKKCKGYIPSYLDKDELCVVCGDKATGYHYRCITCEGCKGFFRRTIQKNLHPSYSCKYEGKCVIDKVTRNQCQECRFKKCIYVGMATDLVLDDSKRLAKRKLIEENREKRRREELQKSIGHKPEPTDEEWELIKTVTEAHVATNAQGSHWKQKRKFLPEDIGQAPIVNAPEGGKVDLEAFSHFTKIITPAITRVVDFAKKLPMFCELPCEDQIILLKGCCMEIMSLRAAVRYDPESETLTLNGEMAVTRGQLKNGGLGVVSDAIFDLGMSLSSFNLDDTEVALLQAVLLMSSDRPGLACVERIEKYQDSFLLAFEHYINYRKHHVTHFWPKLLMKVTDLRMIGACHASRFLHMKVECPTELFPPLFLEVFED
Outline: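 Read-out: reporter mRNA induction (RT-PCR, 6-FAM labeling, capillary electrophoresis), gain-of-signal relative to DMSO baseline. Transiently transfected HepG2 TRANS multiplex (NR-Gal4 chimeras, GAL4-UAS reporters), 24 h chemical exposure; medium contained 3 nM 6-alpha-fluorotestosterone plus 1.5 nM norgestrel.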

[14] = ATG_M_32_XSP2: Attagene TRANS-FACTORIAL Multi-Species (XSP2) HepG2 Assay for M19 Transcription Factor (Internal Marker) (AID 2283826)
Outline: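 Read-out: fluorescent reporter mRNA fragments resolved by capillary electrophoresis after RT-PCR, gain-of-signal versus DMSO baseline. Cells were human HepG2 carrying transfected multi-reporter units, exposed 24 h. Medium contained 3 nM 6-alpha-fluorotestosterone plus 1.5 nM norgestrel.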

[15] = molecular target: Estrogen receptor (Homo sapiens) (UniProt P03372); assay: ATG_hERa_XSP2: Attagene TRANS-FACTORIAL Multi-Species (XSP2) HepG2 Assay for human Estrogen Receptor (ERa) (AID 2283827)
Sequence of Estrogen receptor (Homo sapiens) (P03372 whole entry, looked up, the tested form may be a part): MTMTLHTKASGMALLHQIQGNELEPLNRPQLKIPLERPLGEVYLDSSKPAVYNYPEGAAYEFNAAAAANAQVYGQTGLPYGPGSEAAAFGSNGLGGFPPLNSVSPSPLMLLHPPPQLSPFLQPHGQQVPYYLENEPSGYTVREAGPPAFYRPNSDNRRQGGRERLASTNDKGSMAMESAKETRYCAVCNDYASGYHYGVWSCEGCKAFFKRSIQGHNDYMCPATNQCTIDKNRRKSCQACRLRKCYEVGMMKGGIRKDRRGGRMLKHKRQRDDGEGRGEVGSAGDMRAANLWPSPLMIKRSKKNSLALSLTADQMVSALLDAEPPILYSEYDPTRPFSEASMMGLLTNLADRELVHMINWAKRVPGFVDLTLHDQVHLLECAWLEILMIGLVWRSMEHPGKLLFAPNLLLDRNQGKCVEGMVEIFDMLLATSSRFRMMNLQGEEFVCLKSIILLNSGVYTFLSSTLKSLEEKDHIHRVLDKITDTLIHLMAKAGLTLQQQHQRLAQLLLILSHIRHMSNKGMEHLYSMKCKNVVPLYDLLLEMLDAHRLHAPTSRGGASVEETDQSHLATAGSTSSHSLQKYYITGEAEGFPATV
Outline: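 HepG2 cells transiently transfected with multiplexed GAL4-UAS reporters driven by chimeric receptor-Gal4 proteins, dosed 24 h with 3 nM 6-alpha-fluorotestosterone and 1.5 nM norgestrel present. Reporter mRNA by RT-PCR and capillary electrophoresis; gain-of-signal fit versus DMSO.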

[16] = molecular target: zebrafish Thyroid Hormone Receptor alpha (TRa), thraa (gene 30670) (UniProt Q98867); assay: ATG_zfTRa_XSP2: Attagene TRANS-FACTORIAL Multi-Species (XSP1) HepG2 Assay for zebrafish Thyroid Hormone Receptor alpha (TRa) (AID 2283832);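 further: actives raise zebrafish TRa-Gal4 reporter transcript above DMSO baseline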
Sequence of zebrafish Thyroid Hormone Receptor alpha (TRa), thraa (gene 30670) (Q98867 whole entry, looked up, the tested form may be a part): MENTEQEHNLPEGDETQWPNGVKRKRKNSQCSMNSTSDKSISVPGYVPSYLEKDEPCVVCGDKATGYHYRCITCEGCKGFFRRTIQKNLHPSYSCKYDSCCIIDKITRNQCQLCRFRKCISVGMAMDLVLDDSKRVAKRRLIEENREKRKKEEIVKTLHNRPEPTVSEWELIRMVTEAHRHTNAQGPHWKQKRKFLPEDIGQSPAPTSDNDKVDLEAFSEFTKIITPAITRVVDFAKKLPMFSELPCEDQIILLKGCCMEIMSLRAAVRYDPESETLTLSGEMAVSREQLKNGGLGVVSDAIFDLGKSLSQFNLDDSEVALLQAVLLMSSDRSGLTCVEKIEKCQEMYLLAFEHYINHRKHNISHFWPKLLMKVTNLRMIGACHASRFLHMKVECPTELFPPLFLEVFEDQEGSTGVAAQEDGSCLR
Outline: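 Chimeric receptor-Gal4 activity was assessed in transfected human liver HepG2 cells 24 h after dosing, using reporter transcript levels detected by RT-PCR and capillary electrophoresis. DMSO served as baseline.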

[17] = ATG_M_61_XSP2: Attagene TRANS-FACTORIAL Multi-Species (XSP2) HepG2 Assay for M61 Transcription Factor (Internal Marker) (AID 2283835; active means hit-call score of the fitted dose curve at least 0.9, where 1 is the maximum; inactive means score below 0.9;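 further: reporter mRNA of an internal background marker read by RT-PCR and capillary electrophoresis; active means a rise in signal above the DMSO baseline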)
Outline: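 HepG2 cells transiently transfected with multiple GAL4-UAS reporter units; 3 nM 6-alpha-fluorotestosterone and 1.5 nM norgestrel present to stimulate androgen receptor. After 24 h compound exposure, reporter mRNA measured by RT-PCR and capillary electrophoresis fluorescence, gain-of-signal versus DMSO baseline.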

[18] = molecular target: zebrafish Thyroid Hormone Receptor beta (TRb), thrb (gene 30607) (UniProt Q9PVE4); assay: ATG_zfTRb_XSP2: Attagene TRANS-FACTORIAL Multi-Species (XSP1) HepG2 Assay for zebrafish Thyroid Hormone Receptor beta (TRb) (AID 2283836)
Sequence of zebrafish Thyroid Hormone Receptor beta (TRb), thrb (gene 30607) (Q9PVE4 whole entry, looked up, the tested form may be a part): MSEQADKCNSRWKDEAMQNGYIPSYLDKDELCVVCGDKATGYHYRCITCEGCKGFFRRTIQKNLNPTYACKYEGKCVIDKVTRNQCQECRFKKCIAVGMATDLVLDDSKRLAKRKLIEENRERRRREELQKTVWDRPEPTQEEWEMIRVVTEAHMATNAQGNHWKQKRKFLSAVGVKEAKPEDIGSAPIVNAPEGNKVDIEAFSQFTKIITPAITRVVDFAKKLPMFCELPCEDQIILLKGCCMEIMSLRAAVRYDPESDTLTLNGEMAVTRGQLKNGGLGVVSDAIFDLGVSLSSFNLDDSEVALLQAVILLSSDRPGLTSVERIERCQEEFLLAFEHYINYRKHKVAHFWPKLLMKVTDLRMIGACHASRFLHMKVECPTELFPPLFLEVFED
Outline: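 Fluorescence of labelled reporter cDNA fragments, separated by capillary electrophoresis, gives mRNA induction from exogenous NR-Gal4 chimeras in transiently transfected HepG2 cells after 24 h dosing; 3 nM 6-alpha-fluorotestosterone and 1.5 nM norgestrel included in the run.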

[19] = test system: frog Androgen Receptor (AR), gene 399456; assay: ATG_frAR_XSP2: Attagene TRANS-FACTORIAL Multi-Species (XSP2) HepG2 Assay for frog Androgen Receptor (AR) (AID 2283824);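 further: actives raise reporter signal above DMSO so AC50 reflects agonist-like induction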
Outline: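 HepG2 cells transiently transfected with GAL4-UAS reporter units and frog (Xenopus laevis) AR-Gal4 chimera; reporter mRNA measured 24 h after dosing by RT-PCR and capillary electrophoresis. Gain of signal fitted relative to DMSO baseline.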

[20] = ATG_XTT_Cytotoxicity_XSP2: Cytotoxicity Assessment in the Attagene TRANS-FACTORIAL Multi-Species (XSP2) HepG2 Assay (AID 2283837)
Outline: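 HepG2 cells, transiently transfected with multiple reporter constructs, exposed to chemical for 24 h. Cell number assessed with XTT fluorescence read-out; loss of signal fitted relative to DMSO.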

Measured: AC50

OC[P+](CO)(CO)CO
active: [1] 6.54 µM

CCCSP(=S)(OCC)Oc1ccc(SC)cc1 (stereo not drawn)
inactive: [2] | [3]

CC(C)(C)c1ccccc1O
inactive: [3]

O=C(O)C1(c2ccc3c(c2)OC[C@H](Cc2ccc(-c4ccccc4)cc2)[C@H]3O)CCCC1
inactive: [2] | [3]

CCCCCCCCCCCCc1cccc(S(=O)(=O)O)c1
inactive: [2] | [3]

CC(C)=CC1C(C(=O)OCc2cccc(Oc3ccccc3)c2)C1(C)C (stereo not drawn)
inactive: [2] | [3]

N#CCCC(Br)(C#N)CBr (stereo not drawn)
inactive: [2] | [3]

CC(=Cc1ccccc1)[N+](=O)[O-]
inactive: [2] | [3]

O=C1c2ccccc2C(=O)C1C(=O)C(c1ccccc1)c1ccc(Cl)cc1 (stereo not drawn)
inactive: [2] | [3]

O=[N+]([O-])c1ccccc1O
inactive: [2] | [3]

N#CS
active: [2] 6.43 µM
inactive: [3]

COCCl
active: [5] 61.9 µM | [8] 7.08 µM
inactive: [4] | [5] | [6] | [7] | [8] | [9] | [10] | [11] | [12] | [13]

[Cl][Sn]([c]1ccccc1)([c]1ccccc1)[c]1ccccc1
active: [6] 41 nM | [7] 184 nM | [16] 0.925 µM | [13] 0.558 µM
inactive: [4] | [14] | [15] | [5] | [9] | [10] | [17] | [18] | [12]

CCOc1ccc(N)cc1
inactive: [2] | [3]

O=C(NC(=O)c1c(F)cccc1F)Nc1cc(Cl)c(OC(F)(F)C(F)C(F)(F)F)cc1Cl (stereo not drawn)
inactive: [2] | [3]

c1cc[c]([Sb]([c]2ccccc2)[c]2ccccc2)cc1
inactive: [1]

Oc1cc(Cl)c(Cl)cc1Cl
inactive: [8] | [16] | [9] | [10] | [18] | [20] | [11] | [12] | [13] | [2] | [3]
active: [19] 5.4 µM and 2.63 µM | [5] 24.5 µM and 19.2 µM | [6] 60.1 µM and 44.2 µM | [7] 65 µM and 35 µM | [10] 21.7 µM | [11] 26.3 µM | [12] 100 µM
